Screening data from PubChem BioAssay.
A selection: hits, their analogues and other compounds. The true share with any hit is near 2.1%.
CFTR F508del cor: F508del CFTR correction, initial screen, CFBE line, single point; CFBE cells, YFP halide quenching; stimulated with forskolin plus potentiator P3; % fluorescence drop versus neutral controls; activity (quench increase), % at 7.58 µM; 350,000 compounds, 0.36% hits;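 active means mean added fluorescence quench of at least 8% versus neutral control, with both replicates also reaching 8%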;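 further: cells transiently co-express mutant CFTR-F508del with the halide-sensitive YFP; corrector assay measuring rescue of mutant channel to the surface after 24 h compound exposure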
PvdQ acylase: P. aeruginosa PvdQ acylase inhibitors, primary screen, biochemical, fluorescence, plate reader and imaging, single point | PvdQ acylase [Pseudomonas aeruginosa LESB58] | purified PvdQ acylase | inhibition, % at 10 µM | 340,000 compounds, 0.063% hits | AID 488965, 2010; in the data active means inhibition above about 30%, passing the limit was not always enough
rRNA inh HTS: reduced GFP signal of wild-type E. coli, primary screen, bacterial rRNA inhibitor project, GFP/RFP fluorescence, OD600, single point; 350,000 compounds, 1.6% hits; E. coli WT GFP vs humanized-ribosome RFP mutants, 24 h; active compounds read low; DMSO median 0, no signal -100; AID 720706, 2013; GFP signal change (wild-type ribosome), % (test concentration not listed);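 active means significant combined selectivity score with lowered wild-type GFP, culture density cut under 30%, mutant RFP and density less affected; inactive means any of these conditions unmet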
ERAP1 HTS inh: human ERAP1 aminopeptidase inhibitors, primary screen, biochemical, single point, plate reader | recombinant ERAP1, Leu-AMC fluorescence, 60 min | AID 652197, 2013 | Endoplasmic reticulum aminopeptidase 1 (Homo sapiens), Q9NZ08 | 340,000 compounds, 0.15% hits | inhibition, % at 10.7 µM;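 active means mean replicate inhibition of at least 30%, or all replicates individually reaching that 30% level; inactive means mean below 30% and not every replicate reaching it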
ARNT TACC3 PPI: disruptors of ARNT/TACC3 protein interaction, primary screen, biochemical, AlphaScreen, single concentration; inhibition, % at 9.99 µM; AlphaScreen His-ARNT PAS-B/GST-TACC3 binding, luminescence; TACC3 fragment carries E629A point mutation; Transforming acidic coiled-coil-containing protein 3 (Homo sapiens), Q9Y6A5; 390,000 compounds, 0.66% hits;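 active means mean inhibition of replicates at least 50% and at least half of replicates each reaching 50%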
Numbers stand for hits; . = inactive; / = no result shown.

SMILES | CFTR F508del cor | PvdQ acylase | rRNA inh HTS | ERAP1 HTS inh | ARNT TACC3 PPI
COc1cc(OC)c(C(=O)C=Cc2ccc(OC)c(OC)c2)c(OC)c1 | . | . | -10.7 | . | .
COc1ccc(N/C(=N/c2nc(C)cc(C)n2)NC(=O)c2ccccc2)cc1 | . | . | -19.8 | . | .
Cc1cccc(S(=O)(=O)N[C@@H]2CC[C@H](CCn3cc(-c4ccccn4)nn3)O[C@@H]2CO)c1 | . | / | . | . | /
O=C(CCC(=O)c1ccc(F)cc1)Nc1cccc(S(=O)(=O)Nc2cccc(Cl)c2)c1 | / | . | -40.7 | . | .
O=C(c1cc(-c2ccncc2)nc2c(Cl)cccc12)N1CCN(c2ccccc2F)CC1 | 14 | . | . | . | .
C[C@H](CO)N1C[C@H](C)[C@H](CN(C)C(=O)C2CCOCC2)Oc2ncc(C#CC(C)(C)O)cc2C1=O | . | / | . | . | .
COCCNc1nnc(Cc2ccc(Cl)cc2)c(=O)[nH]1 | . | . | . | . | .
Clc1cccc(-c2ccc(CNCc3ccccn3)o2)c1 | / | . | . | . | 74
O=C(c1ccccn1)N1C[C@H]2[C@@H](c3ccccc31)[C@@H](CO)N2C(=O)CC1CC1 | . | / | . | . | 45
O=C(N/N=C/c1cccs1)c1cc(C2CC2)nc2ccccc12 | 12 | . | . | . | .
COc1ccc(/C=C/C(=O)NCCCNC(=O)/C=C/c2ccc(OC)c(OC)c2)cc1OC | / | . | . | . | .
Cc1cccc(C)c1NC(=S)N(Cc1ccccc1)Cc1cccs1 | . | . | -21.4 | . | .
CCOc1ccc(C(=O)Nc2cccc(C)n2)cc1 | / | 51.2 | / | / | .
CC1(C(=O)NCCc2c[nH]c3ccccc23)CCN1CC1CCCCC1 (stereo not given) | . | / | -23.4 | . | /
C/C=C/c1ccc([C@@H]2[C@@H](CO)N(C(=O)CC)C23CN(S(C)(=O)=O)C3)cc1 | . | / | . | . | /
CCOC(=O)NC(=O)COC(=O)CCCSc1nc2ccccc2s1 | . | . | -27 | . | .
CCCN(C)C[C@H]1Oc2cc(C#Cc3ccccn3)ccc2S(=O)(=O)N([C@H](C)CO)C[C@H]1C | . | / | . | . | .
O=C(CC1Sc2ccccc2NC1=O)NNc1cccc(Cl)c1Cl (stereo not given) | 8.3 | . | . | . | .
O=C(NC1CCCCC1)c1ccc([N+](=O)[O-])o1 | / | . | / | / | .
O=C(C[C@H]1CC[C@@H]2[C@H](COC[C@H](O)CN2Cc2cc(F)cc(F)c2)O1)Nc1nccs1 | . | / | . | / | .
Cc1noc(C)c1NC(=O)Nc1ccc2c(c1)C(=O)N([C@@H](C)CO)C[C@H](C)[C@@H](CN(C)Cc1ccccc1)OCCCC[C@H](C)O2 | . | / | . | . | .
CNC(=S)N(Cc1ccccc1)Cc1cccnc1 | . | . | . | . | .
CN(C)CCN=Cc1c(O)n(Cc2ccccc2)c(=O)c2ccccc12 | . | . | -24 | . | .
Cc1ccccc1NCc1ccc(O)c2ncccc12 | . | . | . | . | .
O=C(Nc1nnc2n1CCS2)c1ccc(Br)o1 | . | . | . | . | 46
SMILES | CFTR F508del cor | PvdQ acylase | rRNA inh HTS | ERAP1 HTS inh | ARNT TACC3 PPI
CCOC(=O)N1CCN(S(=O)(=O)c2cc(Cl)ccc2Cl)CC1 | / | . | / | / | .
CCOc1cccc2sc(N(CCCN(C)C)C(=O)c3ccc(S(=O)(=O)N(CC)Cc4ccccc4)cc3)nc12 | . | . | . | . | .
Cc1noc(C)c1NC(=O)Nc1ccc2c(c1)C(=O)N([C@H](C)CO)C[C@H](C)[C@H](CN(C)CC1CCCCC1)OCCCC[C@@H](C)O2 | . | / | . | . | .
C[C@@H]1CN([C@H](C)CO)C(=O)c2cc(NC(=O)Nc3ccccc3)ccc2O[C@@H]1CN(C)S(=O)(=O)c1ccccc1 | . | / | . | . | .
CC(C)C#Cc1cnc2c(c1)C(=O)N([C@@H](C)CO)C[C@@H](C)[C@@H](CN(C)C(=O)CCN1CCCCC1)O2 | . | / | . | . | .
COCCCn1c(=N)c(C(N)=S)cc2c(=O)n3cccc(C)c3nc21 | . | . | . | . | .
O=C(N/N=C/c1ccc(O)cc1O)C(=O)N/N=C/c1ccc(O)cc1O | . | . | -24 | . | .
O=C(C[C@@H]1CC[C@H]2[C@@H](COC[C@H](O)CN2Cc2nccs2)O1)NCc1ccccc1Cl | . | / | . | . | .
CCN(Cc1ccccc1)S(=O)(=O)c1ccc(C(=O)N(CCCN(C)C)c2nc3c(F)cccc3s2)cc1 | . | . | -48 | . | .
O=S(=O)(c1ccc(Br)cc1)N1CCCc2ccccc21 | 11 | . | . | . | .
CO[C@@H]1CN(C)C(=O)c2ccc(NS(=O)(=O)c3ccccc3)cc2OC[C@H](C)N(C)C[C@H]1C | . | / | . | . | .
CCN(C(=O)COC(=O)CNC(=O)c1cccs1)c1c(N)n(Cc2ccccc2)c(=O)[nH]c1=O | . | . | . | . | .
Cc1cccc(OCc2nnc(SCC(=O)Nc3nccs3)o2)c1 | . | . | -41 | . | /
CC(=O)n1cc(/C=N/NC(=O)c2ccccc2O)c2ccccc21 | . | . | -25.4 | . | .
NC(=NCc1ccco1)NC(=O)c1ccc(Cl)cc1 | . | . | -25.0 | . | .
c1ccc(CNCCN2CCNCC2)nc1 | / | . | / | / | 66
CCOc1cccc2sc(N(CCCN(C)C)C(=O)c3ccc(S(=O)(=O)N(C)Cc4ccccc4)cc3)nc12 | . | . | -39 | . | .
C[C@H](CO)N1C[C@H](C)[C@H](CN(C)C)Oc2ccc(NC(=O)Nc3ccc(C(F)(F)F)cc3)cc2C1=O | . | / | . | . | .
O=C(OCc1c(-c2ccccc2)ncc2ccccc12)c1cccs1 | . | . | -21 | . | .
CC(=O)N(/N=C1\Sc2ccccc2C1=O)c1ccccc1C | / | . | / | / | 59
CCOC(=O)N1CCC(N(CCOC)C(=O)Nc2ccc(Cl)cc2)CC1 | . | . | -16 | . | .
COc1ccc([C@H]2C/C=C\C[C@H](c3ccc(F)cc3)NC(=O)CCC(=O)N2)c(OC)c1 | / | / | . | / | /
O=S(=O)(O)c1ccc(O)c2cc(Nc3ccccc3)ccc12 | . | . | / | . | .
O=C(NC1CCCC1)c1cc(Cl)ccc1[N+](=O)[O-] | / | 94.1 | . | . | .
O=C(C[C@@H]1C[C@@H]2c3cc(NC(=O)NC4CCCC4)ccc3O[C@@H]2[C@H](CO)O1)NCc1ccc(-c2ccccc2)cc1 | . | / | . | . | .
CCOC(=O)COc1cc(-n2c(=S)[nH]c3ccccc3c2=O)c(Cl)cc1Cl | . | . | -23 | . | .
